# According to ChEMBL document CHEMBL1961873, “Compounds: GSK PKIS; Assays: Nanosyn kinase panel” (2012):
# Biological target: Tyrosine-protein kinase FRK (Homo sapiens) (UniProt P42685)
# Details: at 1 µM
# 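Also: reported percent inhibition is a mean value.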
# Chain of Tyrosine-protein kinase FRK (Homo sapiens) (P42685 whole entry): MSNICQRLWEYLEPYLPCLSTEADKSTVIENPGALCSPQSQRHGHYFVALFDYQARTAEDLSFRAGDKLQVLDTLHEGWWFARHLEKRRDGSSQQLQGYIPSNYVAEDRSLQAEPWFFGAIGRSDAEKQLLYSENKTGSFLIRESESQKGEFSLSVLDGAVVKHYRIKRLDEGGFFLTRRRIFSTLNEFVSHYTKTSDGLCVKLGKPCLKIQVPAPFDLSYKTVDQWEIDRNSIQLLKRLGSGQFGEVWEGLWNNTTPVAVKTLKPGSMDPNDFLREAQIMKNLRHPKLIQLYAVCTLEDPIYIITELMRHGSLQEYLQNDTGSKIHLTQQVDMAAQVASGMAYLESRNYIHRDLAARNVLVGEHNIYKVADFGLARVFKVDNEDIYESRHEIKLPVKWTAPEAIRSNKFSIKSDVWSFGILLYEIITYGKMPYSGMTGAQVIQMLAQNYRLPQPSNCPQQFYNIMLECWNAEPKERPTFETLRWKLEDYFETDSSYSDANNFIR
row,SMILES,inhibition [%]
1,Nc1ncnc2occ(-c3ccc(NC(=O)Nc4cc(C(F)(F)F)cc(C(F)(F)F)c4)cc3)c12,4.51
2,CCn1c(-c2nonc2N)nc2c(N3CCCC3)nccc21,0
3,CCn1c(-c2nonc2N)nc2cnc(Oc3cccc(NC(=O)c4ccc(OCCN5CCOCC5)cc4)c3)cc21,0.86
4,COc1ccccc1Nc1ncc(-c2ccccc2)o1,5.01
5,Cc1cccc(-c2n[nH]cc2-c2ccc3ncccc3n2)n1,-0.81
6,CC1=C(C(=O)Nc2ccc3[nH]ncc3c2)C(c2ccc(F)cc2)NC(=O)N1 (stereo unspecified),1.47
7,CCCN1CCC=C(c2ccc(Nc3nc(Nc4ccccc4C(N)=O)c4cc[nH]c4n3)c(C)c2)C1,4.17
8,CS(=O)(=O)Nc1ccc(N/C=C2\C(=O)Nc3ccccc32)cc1,0.76
9,CCN1CCC(CC(=O)Nc2n[nH]c3nc(-c4cccs4)c(Br)cc23)CC1,-0.21
10,CS(=O)(=O)CCNCc1ccc(-c2ccc3ncnc(Nc4ccc(OCc5cccc(F)c5)c(C(F)(F)F)c4)c3c2)o1,3.48
11,COc1ccc(-c2nn3ncccc3c2-c2ccnc(Nc3ccc(Cl)c(C(F)(F)F)c3)n2)cc1,0.79
12,c1cnn2ncc(-c3ccnc(Nc4ccc5c(c4)OCCO5)n3)c2c1,3.19
13,CCn1c(-c2nonc2N)nc2cncc(C(=O)N3CC[C@H](N)C3)c21,2.04
14,NCc1ccc(-c2nc(-c3ccc(Cl)c(O)c3)c(-c3ccncc3)[nH]2)cc1,35.3
15,COc1cc2ncn(-c3cc(OCc4ccccc4C(F)(F)F)c(C(N)=O)s3)c2cc1OC,3.46
16,COc1ccc(-c2ccncc2)cc1C(N)=O,5.68
